From PubChem
uPA surface inh = cell surface uPA generation inhibition | cell surface uPA generation assay, qHTS | Potency, µM (series often up to 38.3 µM), inactives show at the highest dose activity change, negative = inhibition, hits mostly inhibitors | 330,000 tested, 0.31% active | AID 540303; active means well fitted inhibition curve with a large enough effect; inconclusive means small, poorly fitted or top-dose-only effect; inactive means no such curve, though single readings can be large or run the other way; tested in mouse RAW 264.7 cells; further: potency means the concentration at half of the fitted maximal effect; on the % scale 0 is the no-effect control and ±100 the full control effect; nearly all actives have a fitted effect of over 55% in size
TCR act = T cell receptor activation. 330,000 tested, under 10 active. Potency, µM (doses to about 9.22 µM), without a hit: top-dose activation of IL-2 secretion, usual class: activators. AID 504894. primary human leukocytes, anti-CD3, IL-2 HTRF, 48 h; further: % of control where 0% means no effect
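Primary human leukocytes incubated 48 hr with anti-CD3 beads plus compound, without co-stimulation. Secreted IL-2 measured by HTRF (europium cryptate/d2 anti-IL-2 pair, 320 nm excitation, 665 nm emission).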
ClpP mod = qHTS Assay for Activators of ClpP; AID 651965, 2013; 340,000 tested, 1.9% active; purified B. subtilis ClpP, FRET peptide cleavage, 20 min; Potency, µM (doses to about 57.5 µM), inactives show at the highest dose activity change, negative = active; active means well fitted falling curve with a large enough effect; inconclusive means small, poorly fitted or top-dose-only effect; inactive means no such curve, though single readings can be large or run the other way; further: potency means the concentration at half of the fitted maximal effect; the source files actives as falling curves though it sought activators and does not explain the sign; nearly all actives have a fitted effect of over 65% in size
Target sequence (P80244 whole entry, looked up): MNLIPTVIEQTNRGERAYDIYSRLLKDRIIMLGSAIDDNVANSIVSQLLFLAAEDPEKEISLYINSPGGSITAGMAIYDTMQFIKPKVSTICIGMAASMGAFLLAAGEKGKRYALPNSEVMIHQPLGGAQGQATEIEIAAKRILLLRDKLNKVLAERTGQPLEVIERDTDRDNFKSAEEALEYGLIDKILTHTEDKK
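ClpP 10 microg/mL final, pH 8 Tris/KCl buffer with BSA, glycerol, Tween-20; compound pinned in; FRET-FV substrate; RT 20 min; Ex320/Em430; ΔFRET vs ADEP 5.8 microM, DMSO, no enzyme.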
Sfp PPTase inh = Sfp phosphopantetheinyl transferase inhibition. Q9F4F7. Biochemical Sfp PPTase activity, qHTS. Potency, µM, for inactives: largest response in the series, negative = inhibition, actives largely listed as inhibitors. 310,000 tested, 3.5% active;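 further: the enzyme is Sfp with the accession as filed and its product quenches rhodamine fluorescence; potency means the concentration at half of the fitted maximal effect; 0% = enzyme reaction without inhibitor and -100% = no enzyme wells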
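Buffer: 50 mM Hepes-Na pH 7.6, 10 mM MgCl2, 0.01% Nonidet P-40, 0.01% BSA. Enzyme 15 nM, pre-exposed to compound 15 min; substrates then added and fluorescence change tracked over 30 min.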
Numbers without * were called inactive; ? = inconclusive; nt = no result given; [ ] = another dose, or the depositor's remark. Only some compounds are listed: those with a hit (about 4.2% of all), similar ones and a draw of the others. Unless noted, the call rests on the fitted dose curve; in most records, active means well fitted curve in the direction sought with a large enough effect; inconclusive means small, poorly fitted or top-dose-only effect, or another doubt; inactive means no such curve, though single readings can be large; an effect the other way counts as inactive or inconclusive.

SMILES | uPA surface inh | TCR act | ClpP mod | Sfp PPTase inh
Cc1ccc(CNC(=O)CCc2nc3cccnc3n2Cc2ccccc2)cc1 | nt | nt | -2% | nt
C/C=C\C(=O)Nc1cccc(C2=NOC3(C2)C[C@H](C(N)=O)N(C(=O)/C=C/CC)C3)c1 (stereo not given in full) | 3% | -3% | 1% | 3%
Cc1ccc(S(=O)(=O)N(C)CCN(C)c2nc(-c3cccs3)nc3ccccc23)cc1 | nt | nt | 32µM* | nt
O=c1nc2n(Cc3ccccc3)c3ccccc3cc-2c(=O)[nH]1 | nt | -2%[46.1 µM] | nt | -27%
O=C(Cn1c(-c2cccs2)cc2ccccc21)NCCCN1CCN(c2ccc(F)cc2)CC1 | nt | nt | 32µM* | nt
Cc1ccc(/C=C/C(=O)N2CC(=O)Nc3ccccc32)o1 | 2% | nt | nt | 7.1µM*
Cc1ccc(Oc2nc(-c3ccccc3)ncc2S(=O)(=O)c2ccc(C)cc2)cc1 | 12% | 8% | 22µM* | -6%
O=C(Nc1ccccc1-c1nc2ccccc2[nH]1)c1ccc(S(=O)(=O)N2CCCCC2)cc1 | nt | -2% | ? | 17%
CS(=O)(=O)c1ccccc1-c1nnc(NC(=O)c2cccc(N3C(=O)CCC3=O)c2)o1 | 0% | -5% | nt | nt
CC1=NOC(=O)/C1=C\c1ccc(-c2cccc(Cl)c2)o1 | -6% | -2% | ? | 20µM*
CSc1oc(-c2ccco2)nc1S(=O)(=O)c1ccc(C)cc1 | -2% | -3% | nt | -13%
COc1c(CC=C(C)C)cc(C2CC(=O)c3c(O)cc(O)cc3O2)cc1CC=C(C)C (stereo not given) | 7.9µM* | 0% | -8% | 11%
CCc1ccc2[nH]c(=O)c(CN(CCCN3CCOCC3)C(=O)Nc3ccccc3)cc2c1 | -7% | -1% | -7% | 3%
O=C(O)C(Cc1cn[nH]n1)=NO | -15% | 1% | -1% | 79µM*
C=CCN(Cc1cn(C)nc1-c1cccc(Cl)c1)C1CCS(=O)(=O)C1 (stereo not given) | 5% | -1% | nt | 13%
CCCc1nc2c(sc3nc4c(cc32)COC(C)(C)C4)c(=O)n1Cc1ccco1 | 8% | -49% | -3% | 28µM*
Cc1ccc(/C=C/C(=O)Nc2ncc(C)s2)o1 | -2% | -1%[46.1 µM] | -11% | 13µM*
O=C(CSc1nc2ccccc2[nH]1)Nc1nc(-c2cccc(Br)c2)cs1 | 1% | 2%[46.1 µM] | -4% | 7%
COc1ccccc1OCCNC(=O)c1ccccc1C | 5% | -6% | 0% | 15%
O=C(Nc1ccccc1)SC1CCCCC1 | 2% | -3% | -2% | nt
COc1ccc2nc(/C=N/NC(=O)[C@@H]3CCCN3C(=O)OC(C)(C)C)ccc2c1 | 0% | 0% | nt | 89µM*
CN(C)c1ccc(/C=N/NC(=O)c2ccccc2O)o1 | -3% | -2% | nt | 16µM*
O=C1CC(C(=O)N2CCN(c3ccccn3)CC2)CN1Cc1ccccc1Cl (stereo not given) | -9% | 0% | 32µM* | nt
CC(C)c1nc2c(c(=O)c3ccccc3n2C)c(=O)n1-c1ccc(F)cc1 | -11% | -1%[46.1 µM] | 28µM* | -23%
CN(C)c1ccc(/C=N/n2cnn(Cc3ccccc3Cl)c2=S)cc1 | 2% | 6% | nt | -23%
SMILES | uPA surface inh | TCR act | ClpP mod | Sfp PPTase inh
Cc1nc(NCCO)c(C#N)c2c1COC(C)(C)C2 | -1% | -4% | 22µM* | -1%
O=C1CC(c2ccco2)CC(O)=C1C=Nc1cc(Cl)cc(Cl)c1 (stereo not given) | -1% | -9% | -6% | 40µM*
COc1cc(C(=O)NN=Cc2ccc(N(C)C)cc2)cc(OC)c1OC | nt | nt | -5% | nt
COc1cc(C2NC(=O)c3c(sc4c3CCN(C)C4)N2)cc(OC)c1OC (stereo not given) | nt | nt | 4% | nt
CC1CCCCC1NC(=O)COC(=O)COc1ccccc1F (stereo not given) | 5% | 6%[46.1 µM] | 28µM* | nt
COc1cccc(/C=N/n2c(N)c(S(=O)(=O)c3cccs3)c3nc4ccccc4nc32)c1OC | nt | 0% | 2.8µM* | -9%
CCOc1ccc(N(Cc2cc3ccc(C)cc3[nH]c2=O)S(=O)(=O)c2ccccc2)cc1 | ? | -5% | 32µM* | 12%
O=C1Nc2ccc(Br)cc2/C1=C/C(=O)c1ccccc1 | -5% | 2% | 1% | nt
C=C1CCC[C@]2(C)C[C@H]3OC(=O)C(CNCCN(CC)CC)[C@H]3CC12 (stereo not given in full) | -12% | -6% | 1% | 56µM*
S=c1[nH]nc(C2CCCCC2)n1/N=C/c1ccccc1Br | -1% | -1% | nt | -6%
COc1ccccc1CNC(=O)C(CC(C)C)N1Cc2ccccc2C1=O (stereo not given) | nt | nt | -2% | nt
Cc1ccc(CNC(=O)CNC(=S)N(Cc2ccccc2)Cc2cccnc2)cc1 | -7% | 12% | nt | 12%
COC(=O)c1ccccc1NC(=O)C1CCCCC1C(=O)O (stereo not given) | nt | 4% | 28µM* | 33%
CC(=O)N1CCC2(CC1)OC(=O)C(C)=C2C(=O)NCc1ccc(Cl)cc1 | nt | nt | -2% | nt
O=[N+]([O-])c1cnc(Sc2ccncn2)c([N+](=O)[O-])c1 | nt | nt | -1% | nt
CC(=O)/C=C1/C(=O)Nc2ccccc21 | ? | 10% | 0% | 50µM*
Cc1ccc(-n2c(SCC(=O)O)nc3sc4c(c3c2=O)CCCC4)cc1 | 1% | -2% | ? | 21%
CCOC(=O)CSc1c(-c2ccccc2)c2cc(Cl)ccc2[nH]c1=O | -4% | 0%[46.1 µM] | -2% | -24%
Cc1cc(-c2nnc(-c3ccccc3)c(-c3ccccc3)n2)c(C)o1 | 0% | -2% | -1% | 14µM*
COC(=O)c1c(NC(=O)c2nc(SCc3cccc(C)c3)ncc2Cl)sc2c1CCCC2 | nt | nt | 1% | nt
C[C@@H](C(=O)N[C@@H](CO)Cc1ccccc1)[C@H]1C[C@]1(C)[C@H](NC(=O)OCc1ccccc1)c1ccccc1 | nt | nt | nt | 33%
COc1ccc2c(c1)c1c(c(=O)n(-c3cccc(C)c3)c(=O)n1CC(=O)NCCC1=CCCCC1)n2C | nt | nt | 4% | nt
CNC1CCc2cc(OC)c(OC)c(OC)c2-c2ccc(OC)c(=O)cc21 (stereo not given) | nt | nt | nt | 15%
CC(C)C(=O)Nc1ccc2nc(SCC(=O)N3CCc4ccccc43)sc2c1 | nt | nt | -6% | nt
C/C=C\C=C/C(=O)Nc1cccc(C2=NOC3(C2)C[C@@H](C(N)=O)N(C(=O)/C=C/CC)C3)c1 (stereo not given in full) | 11% | 4% | -3% | 14µM*
SMILES | uPA surface inh | TCR act | ClpP mod | Sfp PPTase inh
COc1ccc(-c2nc(-c3ccccc3)nc(Cl)c2C#N)cc1 | nt | -4% | 32µM* | -13%
Cc1cccc(/C=N/NC(=O)Cn2nc(C)cc2C)n1 | -1% | 0%[46.1 µM] | -4% | ?
CN(C)CCCN(C(=O)c1ccc(S(=O)(=O)N(C)C)cc1)c1nc2cc3c(cc2s1)OCO3 | -8% | 6% | nt | -1%
CCN(CC)S(=O)(=O)c1ccc(N2CCOCC2)c(NC(=S)NC(=O)c2ccco2)c1 | -2% | -5% | nt | 20µM*
Cc1nc2ncccn2c1-c1csc(Nc2ccc(O)cc2)n1 | -14% | 6% | nt | ?
CCCC(c1nnnn1CCc1ccccc1)N1CCC(C(N)=O)CC1 (stereo not given) | 5% | 3%[46.1 µM] | -2% | 1%
CNC(=S)NCCc1cc2c(OC)ccc(OC)c2[nH]c1=O | 3% | 10% | -4% | -7%
